Test system: MILI (PIWIL2) piRISC loaded with L1MC piRNA (26 nt)
Experiment: pre-steady-state target cleavage rate (min^-1); guide: L1MC piRNA 5'p-UAACUAAAUACUAUGCAAGCUGUAGG; MIWI and MILI are mouse PIWI proteins and EfPiwi is from a freshwater sponge; tags in brackets are library labels; higher = faster piRNA-guided slicing of the target
Details: auxiliary factor: none (no GTSF1)
Method in brief: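 Cleave-'n-Seq used a transcribed, DNA-blocked target RNA library at 0.1 nM and active affinity-purified piRISC with one synthetic guide at 1 nM, with or without 500 nM GTSF1 partner protein, in HEPES–potassium acetate buffer at 33 °C for 0–8 or 0–960 min. Uncleaved targets were sequenced and normalised to depth and to weakly complementary targets, and three trials were pooled with k3 capped at 0.0001 min^-1. The pre-steady-state cleavage rate was estimated by a burst-and-steady-state fit.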

pre-steady-state target cleavage rate, < 0.0001:
UCCUGGAUGUCGAACGUUAGCAUUUAGUUA, UCCUGGAUGUCGAACGAAAGUAUUUUGUUA, UCCUGGAUCAGCUUGCAAUCUAUUUACAAA, UCCUGGAUGUCGAACGUAAGUAAUUAGUUA, UCCUGGAUGUCGAACGUUAGUAUUUACGUUA

Reference: the supplement of paper PMC10338343
